Measured values as given in the supplement of paper PMC9262897, “Low-cost anti-mycobacterial drug discovery using engineered E. coli” (Nature Communications, 2022).
Where a name gives a salt, the structure may show the parent alone. ± gives the standard deviation of the averaged measurements.

How the values were obtained:
Test in all cases: growth (OD600 after 10 h); higher = more growth (less inhibition)
[1] = test system: E. coli TESEC Alr+ wild-type control; conditions: compound 0.1 mM; raw OD600 reference: median of DMSO wells 0.241, cell-free background 0.041
Description: (§1)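 TESEC Mtb Alr E. coli, or the Alr+ wild-type control, in 384-well plates with Prestwick library compounds at 0.1 mM and 1% DMSO, across arabinose induction levels of 1E3 to 1E7 nM. Growth is read as OD600 after 10 h at 37 °C in triplicate biological replicates.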

[2] = test system: E. coli TESEC Mtb Alr; conditions: compound 0.1 mM
Description: as §1

[3] = test system: E. coli TESEC Mtb Asd; conditions: compound 0.1 mM
Description: (§2)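 TESEC E. coli strains in which the native enzyme is deleted and replaced by arabinose-inducible Mtb Asd, DapB, CysH or TrpD, each grown in its selective medium. Strains were screened against the Prestwick library at 0.1 mM and 1% DMSO in 384-well format at low and high arabinose induction. Growth is read as OD600 after 10 h in triplicate.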

[4] = test system: E. coli TESEC Mtb DapB; conditions: compound 0.1 mM
Description: as §2

[5] = test system: E. coli TESEC Alr+ wild-type control; conditions: compound 0.1 mM; raw OD600 reference: median of DMSO wells 0.49, cell-free background 0.052
Description: (§3)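 TESEC Mtb Alr E. coli (ΔaraC ΔtolC ΔentC Δalr ΔdadX, arabinose-inducible Mtb Alr) or the Alr+ wild-type control strain, grown in defined M9-fructose medium without D-alanine in 96-well plates with Prestwick library compounds at 0.1 mM and 1% DMSO. Low Alr induction is 0.1 µM arabinose and high induction is 10 mM arabinose.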

[6] = test system: E. coli TESEC Mtb Alr; conditions: compound 0.1 mM; remark: listed apart in the source
Description: as §3

[7] = arabinose 1000 nM, raw OD600 reference: median of DMSO wells 0.294, cell-free background 0.041
[8] = arabinose 10000 nM, raw OD600 reference: median of DMSO wells 0.264, cell-free background 0.041
[9] = arabinose 100000 nM, raw OD600 reference: median of DMSO wells 0.201, cell-free background 0.041
[10] = arabinose 1000000 nM, raw OD600 reference: median of DMSO wells 0.193, cell-free background 0.041
[11] = arabinose 10000000 nM, raw OD600 reference: median of DMSO wells 0.146, cell-free background 0.041
[12] = arabinose induction (level): High, raw OD600 reference: median of DMSO wells 0.331, cell-free background 0.041
[13] = arabinose induction (level): Low, raw OD600 reference: median of DMSO wells 0.417, cell-free background 0.041
[14] = arabinose induction (level): High, raw OD600 reference: median of DMSO wells […], cell-free background 0.041
[15] = arabinose induction (level): Low, raw OD600 reference: median of DMSO wells 0.227, cell-free background 0.041
[16] = arabinose 100 nM, raw OD600 reference: median of DMSO wells 0.413, cell-free background 0.052
[17] = arabinose 10000000 nM, raw OD600 reference: median of DMSO wells […], cell-free background 0.052

Compound	growth [1]	growth [2, 7]	growth [2, 8]	growth [2, 9]	growth [2, 10]	growth [2, 11]	growth [3, 12]	growth [3, 13]	growth [4, 14]	growth [4, 15]	growth [5]	growth [6, 16]	growth [6, 17]
Cc1nccn1CC1CCc2c(c3ccccc3n2C)C1=O (centres undefined) [Ondansetron Hydrochloride]	0.195 ± 0.004	0.272 ± 0.0034	0.252 ± 0.0038	0.246 ± 0.0034	0.304 ± 0.014	0.146 ± 0.0028	0.432 ± 0.06	0.191 ± 0.011	0.229 ± 0.013	0.183 ± 0.004	0.526 ± 0.11	0.365 ± 0.013	0.384 ± 0.0066
Cc1cnc(NC(=O)C2=C(O)c3ccccc3S(=O)(=O)N2C)s1 [Meloxicam]	0.148 ± 0.0039	0.186 ± 0.0048	0.238 ± 0.012	0.208 ± 0.039	0.117 ± 0.0022	0.149 ± 0.0054	0.245 ± 0.035	0.296 ± 0.1	0.201 ± 0.021	0.195 ± 0.0074	0.461 ± 0.023	0.33 ± 0.04	0.221 ± 0.016
COc1ccc2c3c1O[C@H]1C[C@@H](O)C=C[C@@]31CCN(C)C2 [Galanthamine hydrobromide]	0.249 ± 0.0042	0.291 ± 0.0095	0.245 ± 0.0045	0.218 ± 0.014	0.161 ± 0.0075	0.1382 ± 0.00072	0.229 ± 0.0098	0.376 ± 0.094	0.186 ± 0.012	0.195 ± 0.016	0.459 ± 0.04	0.409 ± 0.01	0.34 ± 0.022
O=C1CN(/N=C/c2ccc(-c3ccc([N+](=O)[O-])cc3)o2)C(=O)N1 [Dantrolene sodium salt]	0.2259 ± 0.00093	0.263 ± 0.0054	0.184 ± 0.003	0.143 ± 0.007	0.105 ± 0.0026	0.131 ± 0.0074	0.167 ± 0.014	0.258 ± 0.013	0.192 ± 0.016	0.231 ± 0.072	0.446 ± 0.023	0.319 ± 0.1	0.187 ± 0.033
CC1(C)O[C@@H]2C[C@H]3[C@@H]4CCC5=CC(=O)C=C[C@]5(C)[C@H]4[C@@H](O)C[C@]3(C)[C@]2(C(=O)CO)O1 [Desonide]	0.185 ± 0.0048	0.252 ± 0.0091	0.254 ± 0.011	0.172 ± 0.014	0.15 ± 0.005	0.144 ± 0.0029	0.208 ± 0.0068	0.378 ± 0.065	0.181 ± 0.005	0.248 ± 0.034	0.496 ± 0.062	0.414 ± 0.011	0.302 ± 0.019
CN(C)CCCN1c2ccccc2CCc2ccc(Cl)cc21 [Clomipramine hydrochloride]	0.04137 ± 0.00021	0.03983 ± 0.00015	0.03953 ± 0.00025	0.0451 ± 0.0062	0.04 ± 0.00035	0.0473 ± 0.0044	0.0467 ± 0.00076	0.0482 ± 0.0034	0.0466 ± 0.00055	0.0467 ± 0.00083	0.202 ± 0.26	0.4115 ± 0.0024	0.193 ± 0.066
CN(C)CCOC(c1ccccc1)c1ccccc1.Cn1c(=O)c2[nH]c(Cl)nc2n(C)c1=O [Dimenhydrinate]	0.213 ± 0.0024	0.255 ± 0.012	0.226 ± 0.0081	0.174 ± 0.011	0.134 ± 0.01	0.133 ± 0.0031	0.261 ± 0.044	0.342 ± 0.12	0.174 ± 0.0038	0.197 ± 0.014	0.53 ± 0.059	0.402 ± 0.008	0.319 ± 0.0044
CCCNC(C)C(=O)Nc1c(C)csc1C(=O)OC (centres undefined) [Articaine hydrochloride]	0.249 ± 0.0025	0.3163 ± 0.0008	0.266 ± 0.0049	0.213 ± 0.013	0.162 ± 0.0036	0.147 ± 0.0054	0.257 ± 0.064	0.442 ± 0.02	0.205 ± 0.016	0.236 ± 0.043	0.47 ± 0.023	0.407 ± 0.015	0.316 ± 0.021
